Consider 38 compounds from PubChem BioAssay (Tox21).

Where “and” joins values, the source holds several entries; their conditions need not be identical. Identical values can stand only once. Inconclusive results are not listed. Where a call stands in place of a potency, no number is given. Where a structure was tested more than once in an assay, its records may differ in their call. Calls of active or inactive are those of the source. Calls come from the whole dose curve; as a rule, active = well fitted curve in the direction sought with a large enough effect in the repeat runs; inconclusive = weak or mixed curves; inactive = no such curve, though single readings can be large; an effect the other way counts as inactive or inconclusive.
Potency is the fitted concentration of half-maximal effect.

The first experiment is described as follows: qHTS RealTime-Glo MT Cell Viability Assay in HepG2 cells - 32 hour (AID 1224877). Note: nearly all actives have a fitted effect of over 55% in size. The note with it: RealTime-Glo luminescence; series mostly up to 76.8 µM; activity change, negative = cytotoxic: at the top concentration. The procedure, abridged:
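Tox21 10K library screened in qHTS format on HepG2 cells carrying RealTime-Glo reagents. Compounds were added after a 5 h preincubation, and the luminescent signal from continuous culture was measured repeatedly during 40 h treatment.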
With `CCC(=O)Nc1ccc(Cl)c(Cl)c1`, the Potency entry is “inactive”.

For the compound `ClCC(Cl)CCl`, the Potency result was “inactive”.

For `O=[N+]([O-])/N=C1\NCCN1Cc1ccc(Cl)nc1`, the Potency result is “inactive”.

Regarding `ClC(Cl)(Cl)c1ccccc1`, the Potency result was “inactive”.

Take `CCN(CC)C(=O)C(C)Oc1cccc2ccccc12` (centres undefined): the Potency entry is “inactive”.

Regarding `CC(C)(C#N)N=NC(C)(C)C#N`, the Potency result is “inactive”.

`CCCCOCC1CO1` (centres undefined): the Potency result is “inactive”.

On to `CS(=O)(=O)NC(=O)c1cc(Oc2ccc(C(F)(F)F)cc2Cl)ccc1[N+](=O)[O-]`, for which the Potency result is “inactive”.

Regarding `CC(C)(c1ccccc1)c1ccc(O)cc1`, the “activity change, negative = cytotoxic” value was -14.6% (inactive).

Regarding `CC(C)Nc1ccc(Nc2ccccc2)cc1`, the Potency is 54.7 µM (active).

With `COP(=O)(NC(C)=O)SC` (centres undefined), the Potency result was “inactive”.

Turning to `C[N+](C)(C)C`, the Potency result is “inactive”.

For `CC1CC(=O)O1` (centres undefined), the Potency result was “inactive”.

For the compound `CCOP(=S)(OCC)OP(=S)(OCC)OCC`, the Potency entry is “inactive”.

With `CNC(=S)S`, the Potency entry was “inactive”.

For the compound `O=S(=O)(O)C(F)(F)C(F)(F)C(F)(F)C(F)(F)C(F)(F)C(F)(F)C(F)(F)C(F)(F)F`, the Potency entry was “inactive”.

For `CCOS(=O)(=O)OCC`, the Potency result is “inactive”.

For the compound `C=CC(Cl)CCl` (centres undefined), the Potency result is “inactive”.

In the case of `C[C@]12CCC(=O)C=C1CC[C@@H]1[C@@H]2CC[C@@]2(C)[C@H]1CC[C@]2(C)O`, the “activity change, negative = cytotoxic” value was -14.2% [at 35.3 µM] (inactive).

`CC(C)(c1ccccc1)c1ccc(O)c(C(C)(C)c2ccccc2)c1`: the Potency is 49 µM (active).

For the compound `OCCOCCO`, the Potency result is “inactive”.

`CCCCC(C#N)(Cn1cncn1)c1ccc(Cl)cc1` (centres undefined): the Potency entry was “inactive”.

Take `Cl`: the Potency result is “inactive”.

For the compound `COP(=S)(OC)Oc1ccc(S(=O)(=O)N(C)C)cc1`, the Potency entry is “inactive”.

With `O=C(O)c1nn(Cc2ccc(Cl)cc2Cl)c2ccccc12`, the Potency result was “inactive”.

For the compound `CC(C)(O)C(=O)Nc1ccc([N+](=O)[O-])c(C(F)(F)F)c1`, the Potency result is “inactive”.

In the case of `CNC(=O)Oc1cccc2c1OC(C)(C)C2`, the Potency entry is “inactive”.

Take `Oc1ccc(Cl)cc1Cl`: the Potency result is “inactive”.

On to `N#CC(c1ccccc1)c1ccccc1`, for which the Potency entry was “inactive”.

`[Cl-].[Cl-].[Cl-].[Fe+3]`: the Potency result was “inactive”.

For the compound `CCCCCCCCCCCCCl`, the Potency entry is “inactive”.

As to `CCCCOCCOC(C)=O`, the Potency entry is “inactive”.

`[CH3][Sn]([Cl])([Cl])[Cl]`: the Potency entry was “inactive”.

On to `Nc1ccc([N+](=O)[O-])cc1N`, for which the Potency result was “inactive”.

For the compound `ClC(Cl)(Cl)Br`, the Potency result was “inactive”.

In the case of `COc1ccc(C=O)cc1OC`, the Potency entry is “inactive”.

With `Brc1ccc(Br)cc1`, the Potency entry was “inactive”.

A further experiment in a line: A CellTox Green Cytotoxicity Assay to monitor cytotoxicity in HepG2 cells - 24 hour (AID 1224878). Note: nearly all actives have a fitted effect of over 45% in size. The note with it: CellTox Green fluorescence; series mostly up to 76.8 µM; cytotoxicity: at the top concentration. An outline of the steps:
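HepG2 cells were seeded together with the CellTox Green dye at 600 cells/well, left 5 h at 37 C/5% CO2, then given compounds in DMSO. Fluorescence from dye bound to dead-cell DNA was read repeatedly over 40 h of treatment at 37 C.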
On to `CCC(=O)Nc1ccc(Cl)c(Cl)c1`, for which the Potency result is “inactive”.

As for `ClCC(Cl)CCl`, the Potency result is “inactive”.

In the case of `O=[N+]([O-])/N=C1\NCCN1Cc1ccc(Cl)nc1`, the Potency entry is “inactive”.

As to `ClC(Cl)(Cl)c1ccccc1`, the Potency result is “inactive”.

As to `CCN(CC)C(=O)C(C)Oc1cccc2ccccc12` (centres undefined), the Potency result was “inactive”.

Consider `CC(C)(C#N)N=NC(C)(C)C#N`, for which the Potency entry was “inactive”.

Consider `CCCCOCC1CO1` (centres undefined), for which the Potency result was “inactive and 38.9 µM (active)”.

Regarding `CS(=O)(=O)NC(=O)c1cc(Oc2ccc(C(F)(F)F)cc2Cl)ccc1[N+](=O)[O-]`, the Potency entry was “inactive”.

`CC(C)(c1ccccc1)c1ccc(O)cc1`: the Potency was 48.6 µM (active) and 21.9 µM (active).

In the case of `CC(C)Nc1ccc(Nc2ccccc2)cc1`, the Potency is 43.6 µM (active).

With `COP(=O)(NC(C)=O)SC` (centres undefined), the Potency result was “inactive”.

For `C[N+](C)(C)C`, the Potency entry is “inactive”.

For the compound `CC1CC(=O)O1` (centres undefined), the Potency result was “inactive”.

For the compound `CCOP(=S)(OCC)OP(=S)(OCC)OCC`, the Potency result was “inactive”.

Consider `CNC(=S)S`, for which the Potency result is “inactive”.

Regarding `O=S(=O)(O)C(F)(F)C(F)(F)C(F)(F)C(F)(F)C(F)(F)C(F)(F)C(F)(F)C(F)(F)F`, the Potency was 18.6 µM (active) and inactive.

Regarding `CCOS(=O)(=O)OCC`, the Potency result was “inactive”.

Regarding `C=CC(Cl)CCl` (centres undefined), the “cytotoxicity” value was -10.9% (inactive).

As to `C[C@]12CCC(=O)C=C1CC[C@@H]1[C@@H]2CC[C@@]2(C)[C@H]1CC[C@]2(C)O`, the Potency was 35 µM (active).

Turning to `CC(C)(c1ccccc1)c1ccc(O)c(C(C)(C)c2ccccc2)c1`, the Potency was 48.5 µM (active) and 43.6 µM (active).

As for `OCCOCCO`, the Potency entry was “inactive”.

In the case of `CCCCC(C#N)(Cn1cncn1)c1ccc(Cl)cc1` (centres undefined), the “cytotoxicity” value was 21.4% (inactive).

For `Cl`, the Potency entry is “inactive”.

For the compound `COP(=S)(OC)Oc1ccc(S(=O)(=O)N(C)C)cc1`, the Potency entry is “inactive”.

`O=C(O)c1nn(Cc2ccc(Cl)cc2Cl)c2ccccc12`: the Potency entry was “inactive and 107 nM (active)”.

On to `CC(C)(O)C(=O)Nc1ccc([N+](=O)[O-])c(C(F)(F)F)c1`, for which the Potency entry is “inactive”.

Consider `CNC(=O)Oc1cccc2c1OC(C)(C)C2`, for which the Potency result was “inactive”.

Take `Oc1ccc(Cl)cc1Cl`: the Potency entry was “inactive”.

For `CC[n+]1c(-c2ccccc2)c2cc(N)ccc2c2ccc(N)cc21`, the Potency entry is “inactive”.

As to `N#CC(c1ccccc1)c1ccccc1`, the Potency entry was “inactive”.

`[Cl-].[Cl-].[Cl-].[Fe+3]`: the Potency entry was “inactive”.

For `CCCCCCCCCCCCCl`, the Potency result is “inactive and 12.3 µM (active)”.
